Among all 350,000 compounds or so, about 260 (0.074%) were called active. Not shown: some 8% with an inconclusive outcome. This is one part of a sample in which actives are shown more often than they occur. Unmarked numbers belong to inactive results. Calls come from the whole dose curve; as a rule, active = well fitted inhibition curve with a large enough effect; inconclusive = small, poorly fitted or top-dose-only effect; inactive = no such curve, though single readings can be large or run the other way.

Consider 62 compounds from PubChem BioAssay AID485281 (National Center for Advancing Translational Sciences (NCATS), 2010).
% is set by controls: 0 for no effect and ±100 for the full control effect; potency is the fitted concentration of half-maximal effect.

Sequence of Ferritin light chain (Equus caballus) (P02791 2-175 limits assumed): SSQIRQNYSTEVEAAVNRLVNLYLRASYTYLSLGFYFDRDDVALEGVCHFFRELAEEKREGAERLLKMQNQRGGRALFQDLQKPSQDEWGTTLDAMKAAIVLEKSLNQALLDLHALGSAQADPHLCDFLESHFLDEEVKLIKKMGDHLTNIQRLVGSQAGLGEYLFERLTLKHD

For this test, the target named is Ferritin light chain (Equus caballus) (UniProt P02791). As to the kind of experiment: qHTS Assay for Identification of Novel General Anesthetics. Note: nearly all actives have a fitted effect of over 20% in size. Conditions: apoferritin/1-aminoanthracene competitive binding, fluorescence; series mostly up to 77.5 µM; activity change, negative = displacement: at the top concentration. An excerpt:
Source: NIH Chemical Genomics Center [NCGC]
Assay Submitter: Roderic Eckenhoff, University of Pennsylvania
Screening Center PI: Christopher P. Austin, NIH
Probe Development: NIH Chemical Genomics Center [NCGC]
Anesthetic development has remained a largely empirical process. There are growing concerns about the cognitive effects of known general anesthetics and acceleration of the onset of neurodegenerative disease. The compounds' toxicity and multiple specific binding targets in the mammalian brain [4] has made them less attractive as drug leads. In this assay, a GABAergic mimetic model system, apoferritin and a profluorescent 1-aminoanthracene ligand (1-AMA), was used to construct a competitive binding assay for identification of novel general anesthetics. The assay was validated for 1-AMA using other known anesthetics, such as isoflurane (CID:3763) and propofol (CID: 4943), [6].
[1] S.L. Bianchi, T. Tran, C. Liu, S. Lin, Y. Li, J.M. Keller, R.G. Eckenhoff, and M.F. Eckenhoff, Brain and behavior changes in 12-month-old Tg2576 and nontransgenic mice exposed to anesthetics. Neurobiol Aging 29 (2008) 1002-10.
[2] Z. Xie, Y. Dong, U. Maeda, R.D. Moir, W. Xia, D.J. Culley, G. Crosby, and R.E. Tanzi, The inhalation anesthetic isoflurane induces a vicious cycle of apoptosis and amyloid beta-protein accumulation. J Neurosci 27 (2007) 1247-54.
[3] P. Honegger, and J.M. Matthieu, Selective toxicity of the general anesthetic propofol for GABAergic neurons in rat brain cell cultures.
[4] M.F. Eckenhoff, K. Chan, and R.G. Eckenhoff, Multiple specific binding targets for inhaled anesthetics in the mammalian brain. J Pharmacol Exp Ther 300 (2002) 172-9.
[5] C.A. Butts, J. Xi, G. Brannigan, A.A. Saad, S.P. Venkatachalan, R.A. Pearce, M.L. Klein, R.G. Eckenhoff, and I.J. Dmochowski, Identification of a fluorescent general anesthetic, 1-aminoanthracene. Proc Natl Acad Sci U S A 106 (2009) 6501-6.
[6] W.A. Lea, J. Xi, A. Jadhav, L. Lu, C.P. Austin, A. Simeonov, and R.G. Eckenhoff, A high-throughput approach for identification of novel general anesthetics. PLoS One 4 (2009) e7150.
Three uL of reagents (free 1-AMA (50% saturated solution of 1-aminoanthracene
in PBS) in columns 3, 4 as negative control and 1-AMA/apoferritin mixture (10 uM horse-spleen apoferritin in 50% saturated 1-aminoanthracene in PBS) in columns 1, 2, 5-48) was dispensed into 1536-well Greiner black assay plates. Compounds (23 nL) were transferred via Kalypsys pintool equipped with 1,536-pin array (10 nL slotted pins, V&P Scientific, San Diego, CA). Titration of the positive control, propofol, were delivered via pin transfer from separate control plates to the 2nd column of each assay plate. The starting concentration of the control, dissolved in DMSO, was at 160 mM, followed by two-fold dilution points in duplicate, for a total of 16 concentrations. The plates were incubated for 10 min at room temperature, and then read on an EnVision HTS multilabel reader (Perkin-Elmer, Waltham, MA) (end point read, 3 min/plate) using Fura2 BFP excitation filter (380 nm, bandwidth 10 nm) and fluorescein emission filter (535 nm, bandwidth 25 nm) set. A LANCE/DELFIA dichroic mirror with a cutoff wavelength at 400 nm was used to maximize signal accuracy and strength. Vehicle-only plates, with DMSO being pin-transferred to the entire column 5-48 compound area, were inserted uniformly at the beginning and the end of each library in order to monitor for and record any shifts in the background. Activity was computed as the normalized fluorescence response relative to free 1-AMA and 1-AMA/apoferritin complex values. Concentration-effect relationships were derived by using curve fitting algorithms developed in-house (http://ncgc.nih.gov/pub/openhts/). A four parameter Hill equation was fitted to the concentration-response data by minimizing the residual error between the modeled and observed responses.
A general note: Quantitative high-throughput screening tests each substance at several concentrations.
Turning to `Cc1ccc(F)c(NC(=O)CCOc2ccccc2C)c1`, the “activity change, negative = displacement” value is -17.2%.
For the compound `CC(C)S(=O)(=O)c1oc(-c2ccc(F)cc2)nc1S(=O)(=O)c1ccc(F)cc1`, the “activity change, negative = displacement” value was -17%.
Same read-out and setting: the result for `Cc1ccc(CCNC(=O)c2ccc(CS(=O)(=O)Cc3cccc(C)c3)o2)cc1` reads -18.4%.
`CCc1cnc2c(c1SCC(=O)c1ccccc1)c(=O)n(C)c(=O)n2C`: the “activity change, negative = displacement” value was -10.2%.
With `Cc1c(Br)cc(C(=O)N2CCCCCC2)c(C)c1C`, the Potency is 10 µM (active).
Consider `CCOC(=O)Cn1c(=O)n(C2CCCCC2)c2nc(-c3cccc(OC)c3)nc(C(N)=O)c21`, for which the “activity change, negative = displacement” value is 8.75%.
Still for that read-out and setting: the result for `Cc1nccn1CCCNC(=O)CC1C(=O)NCCN1Cc1ccc(Cl)c(F)c1` (configuration not stated) reads -5.87%; that for `O=C(CCC(=O)N1CC2CCCN2c2ccccc21)NCc1ccccc1Cl` (configuration not stated), -0.193%.
`CCOc1ccc(C(NC(=O)c2cc(OC)c(OC)c(OC)c2)c2cc(Cl)c3cccnc3c2O)cc1` (configuration not stated): the “activity change, negative = displacement” value was -4.02%.
Take `Cc1ccc(C(=O)N2CCCC2)c(F)c1F`: the “activity change, negative = displacement” value was -14.7%.
`COc1ccc(CCn2cc3c(c2-c2ccc(Br)cc2)c(=O)n(C)c(=O)n3C)cc1OC`: the “activity change, negative = displacement” value was 0.216%.
For `O=c1cc2nc(-c3ccccc3)nc(SCCOc3ccc(Cl)cc3)n2[nH]1`, the “activity change, negative = displacement” value was -0.698%.
`Cc1cc(=O)[nH]c(SCC(=O)N2c3ccccc3CC2C)n1` (configuration not stated): the Potency is 14.1 µM (active).
With `Cc1ccc(-n2ncc3c(NCCCn4ccnc4)ncnc32)cc1Cl`, the “activity change, negative = displacement” value is -2.7%.
Turning to `Cc1cc(OCC(=O)NCC2(N(C)C)CCCCC2)cc(C)c1Cl`, the “activity change, negative = displacement” value was -9.9%.
As for `COc1ccc(C(=O)Nc2ccc(-n3nncc3-c3ccccc3)cc2)cc1OC`, the “activity change, negative = displacement” value is -2.67%.
Still for that read-out and setting: next, `Cc1ccc(CN2CCc3nc(N4CCN(C)CC4)ncc3C2)cc1`: 11.3%; `COc1cc(OC)c(NC(=O)N2CC3CCCN3c3ccccc32)cc1Cl` (configuration not stated): -13.5%; `CCOC(=O)c1scc(-c2ccccc2)c1S(=O)(=O)Nc1ccccc1F`: 57.3%.
Take `CCOC(=O)C1CCN(c2csc3ccc(C)cc3c2=O)CC1`: the “activity change, negative = displacement” value was -6.57%.
For `O=C(c1cnn(-c2ccc(F)cc2)c1-n1cccc1)N1CCN(c2ccc(F)cc2)CC1`, the “activity change, negative = displacement” value is 5.79%.
In the case of `Cc1nn(C(C)C(=O)NCCc2ccccc2)c(=O)c2c1sc1ccccc12` (configuration not stated), the “activity change, negative = displacement” value was 78.3%.
In the case of `O=C(NCC(c1cccnc1)N1CCc2ccccc21)c1cccc(C(F)(F)F)c1` (configuration not stated), the “activity change, negative = displacement” value is -10%.
As to `O=C(O)c1ccccc1-c1ccccc1C(=O)NCCc1ccccc1`, the “activity change, negative = displacement” value is -2.83%.
Consider `CCOc1cc(-c2nnc(SCC(=O)NC3CCCCC3)nc2-c2ccc(OC)c(OCC)c2)ccc1OC`, for which the “activity change, negative = displacement” value was 3.53%.
Regarding `Cc1ccccc1CNC(=O)C(=O)NCC(c1cccs1)S(=O)(=O)c1cccs1` (configuration not stated), the “activity change, negative = displacement” value is 46.9%.
For `O=c1c(/C=N/O)coc2ccc(Cl)cc12`, the “activity change, negative = displacement” value is -1.41%.
On to `Cn1cc(S(=O)(=O)N2CCCCCC2)cc1C(=O)N1CCN(c2ccc(F)cc2)CC1`, for which the “activity change, negative = displacement” value was -7.65%.
As to `CC(C)(C)OC(=O)NCCCCCC(=O)N/N=C/c1coc2ccccc2c1=O`, the “activity change, negative = displacement” value was 5.44%.
Consider `CCc1cccc(NC(=O)CSc2nccn2C)c1`, for which the “activity change, negative = displacement” value is -12.6%.
For the compound `Cc1ccc(NC(=O)c2ccc3[nH]c(C)cc(=O)c3c2)c(C)c1`, the “activity change, negative = displacement” value was -7.2%.
As for `CCOc1ccc(N(CC)S(=O)(=O)N2CCCC(C(=O)NCc3ccc(SC)cc3)C2)cc1` (configuration not stated), the “activity change, negative = displacement” value is 91.3%.
With `Cc1c(-c2nsc(NC(=O)c3cccc(Cl)c3)n2)nnn1-c1ccccc1C(F)(F)F`, the “activity change, negative = displacement” value was -23.3%.
Still for that read-out and setting: the result for `CC(=O)N1CCc2cc(S(=O)(=O)NC(Cc3ccccc3)C(=O)NCc3ccc(C)cc3)ccc21` (configuration not stated) reads -6.46%.
Take `COc1cc(C(=O)Nc2ccc(-n3c(C)nc4ccccc4c3=O)cc2)cc(OC)c1OC`: the “activity change, negative = displacement” value is 5.65%.
As to `CCOc1cccc2c1N[C@@H](c1ccc(C(=O)O)cc1)[C@H]1CC=C[C@@H]21`, the “activity change, negative = displacement” value is -3.52%.
Turning to `O=C(NCC(c1ccc2c(c1)OCO2)N1CCN(c2ccccc2)CC1)C(=O)Nc1ccccc1F` (configuration not stated), the “activity change, negative = displacement” value was -2.09%.
With `CCCOc1ccc(C(=O)Nc2ccc3oc(-c4cccc(Cl)c4Cl)nc3c2)cc1`, the “activity change, negative = displacement” value was 3.64%.
For `CC(=O)N1CCCc2cc(S(=O)(=O)N3CCC(C(=O)NCc4ccc(C)cc4)CC3)ccc21`, the “activity change, negative = displacement” value was -10.5%.
On to `COc1cccc(C(c2c(O)cc(C)n(Cc3ccco3)c2=O)N2CCN(c3ccccc3)CC2)c1` (configuration not stated), for which the “activity change, negative = displacement” value is 55.7%.
For the compound `COc1cc(NC(=O)c2cc3ccc4cccnc4c3[nH]2)cc(OC)c1OC`, the “activity change, negative = displacement” value was -13.1%.
The same measure, in the same setting: next, `COc1ccc(OC)c(CCNC(=O)CCCn2c(=O)c3cccn3c3cccnc32)c1`: 10.6%; `Cc1ccc(Cl)cc1NC(=O)C(C)n1nnc2sc(-c3ccccc3)cc2c1=O` (configuration not stated): 6.14%.
In the case of `CNC(=O)c1ccc(-c2nc(CN3CCc4ccccc43)c(C)o2)cc1`, the “activity change, negative = displacement” value is -15.1%.
On to `CCOc1ccccc1C(=O)Nc1ccc2c(c1)N(C)C(=O)c1ccccc1S2`, for which the “activity change, negative = displacement” value is -13.2%.
On to `CC(C)c1ccc(NC(=O)c2ccc(Cn3nc(N4CCN(c5ccccc5)CC4)ccc3=O)o2)cc1`, for which the “activity change, negative = displacement” value was -20.7%.
On to `CC1=C(C(=O)OCC2CCCCC2)C(c2c(F)cccc2Cl)CC(=O)N1` (configuration not stated), for which the “activity change, negative = displacement” value is -17.3%.
On the same count and under the same terms, the result for `CN(C)CCCn1c(-c2ccc(Cl)cc2)csc1=Nc1ccccc1` reads 9.73%.
Take `CCOc1ccc(NC(=O)CCc2c(C)nn(-c3ccc(N4CCCC4)nn3)c2C)cc1`: the “activity change, negative = displacement” value was 42.2%.
In the case of `Cc1ccc(SCC(=O)Nc2ccc3oc(-c4ccccc4F)nc3c2)cc1`, the “activity change, negative = displacement” value was -11.2%.
Consider `COc1ccc(-c2onc(C)c2C)cc1S(=O)(=O)NCCc1ccccc1`, for which the “activity change, negative = displacement” value was -9.42%.
For `Cc1ccc(F)c(NC(=O)CCc2ccccc2)c1`, the Potency was 12.6 µM (active).
For `Cc1cc(O)c(C(c2ccccc2)N2CCN(c3ccccc3F)CC2)c(=O)n1Cc1ccco1` (configuration not stated), the “activity change, negative = displacement” value was -12.2%.
In the case of `COCCNS(=O)(=O)c1cc(-c2nn3c(C)nnc3c3ccccc23)ccc1C`, the “activity change, negative = displacement” value was -12.8%.
As to `O=C(NCCNc1ccccc1[N+](=O)[O-])c1ccccc1F`, the “activity change, negative = displacement” value was -17.2%.
In the case of `Cc1cccc(N2CCN(c3ccc(C(=O)O)cc3NC(=O)c3ccccc3F)CC2C)c1` (configuration not stated), the “activity change, negative = displacement” value was -15.5%.
Same read-out and setting: next, `CCOc1ccc(C(=O)/C=C/c2cn(CC(O)CN3CCCCCC3)c3ccccc23)cc1` (configuration not stated): -7.92%; `Cc1cc(C)cc(-n2ccnc2SCC(=O)Nc2nc3ccccc3s2)c1`: 60.5%.
The same measure, in the same setting: next, `O=S(=O)(c1ccccc1)c1nc(-c2ccc(Cl)cc2Cl)oc1N1CCCCC1`: 643%.
Turning to `Cc1ccc(C(=O)Nc2ccc(OCc3cc(=O)n4c5c(sc4n3)CCCC5)cc2)cc1`, the “activity change, negative = displacement” value was -0.406%.
Consider `COc1ccc(CCNC(=O)CCCCn2c(=O)c3ccccc3n(Cc3ccccc3C)c2=O)cc1OC`, for which the “activity change, negative = displacement” value is 23.4%.
On to `CCN1CCN(c2ncc3c(n2)CC(c2ccccc2O)CC3=O)CC1` (configuration not stated), for which the “activity change, negative = displacement” value is -14.1%.
